Test results published in PubChem BioAssay (Tox21).
Inconclusive results are not listed. A call without a number means that no potency is given here. Values without a mark were called inactive. Activity calls are given as the source filed them. Calls come from the whole dose curve; as a rule, active = well fitted curve in the direction sought with a large enough effect in the repeat runs; inconclusive = weak or mixed curves; inactive = no such curve, though single readings can be large; an effect the other way counts as inactive or inconclusive.

How the values were obtained:
[1] = molecular target: Cytochrome P450 2C19 (Homo sapiens) (UniProt P33261); test: Cytochrome P450 Family 2 Subfamily C Member 19 (CYP2C19) small molecule antagonists: luciferase reporter qHTS assay (AID 1671197); note: series mostly up to about 120 µM; nearly all actives have a fitted effect of over 65% in size
Summary of the method: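 First, compounds are pinned into enzyme-substrate mix and held 10 min at room temperature. Second, NADPH regeneration solution is added and plates incubate 1 h at 37C. Third, detection reagent is added and luminescence read after 20 min.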

[2] = molecular target: Cytochrome P450 2C9 (Homo sapiens) (UniProt P11712); test: Cytochrome P450 Family 2 Subfamily C Member 9 (CYP2C9) small molecule antagonists: luciferase reporter qHTS assay (AID 1671198); note: nearly all actives have a fitted effect of over 50% in size; note: potency is the fitted concentration of half-maximal effect; for activity change, negative = inhibition: series mostly up to about 120 µM
Summary of the method: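 P450-Glo proluciferin substrate with CYP2C9 enzyme; 10 min RT preincubation, then NADPH regeneration 1 h at 37C; luciferin detection reagent 20 min RT, luminescence in relative luminescence units.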

[3] = molecular target: Cytochrome P450 1A2 (Homo sapiens) (UniProt P05177); test: Cytochrome P450 Family 1 Subfamily A Member 2 (CYP1A2) small molecule antagonists: luciferase reporter qHTS assay (AID 1671199); note: nearly all actives have a fitted effect of over 50% in size; note: potency is the fitted concentration of half-maximal effect; for activity change, negative = inhibition: series mostly up to about 120 µM
Summary of the method: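 Luminescence readout (relative luminescence units) after luciferin detection reagent, 20 min RT. Preceded by 1 h room-temperature CYP1A2 reaction with NADPH regeneration solution following 10 min compound preincubation with enzyme and proluciferin substrate. Furafylline positive control.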

[4] = molecular target: Voltage-gated inwardly rectifying potassium channel KCNH2 (Homo sapiens) (UniProt Q12809); test: Human Ether-a-go-go-Related Gene (hERG) channel small molecule antagonists: fluorescence cell-based qHTS assay (AID 1671200);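 note: hERG-expressing U2OS cells given a thallium stimulus after FluxOR II dye loading; series mostly up to about 77 µM; nearly all actives have a fitted effect of over 50% in size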
Summary of the method: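 In this thallium-flux screen, overnight-cultured U2OS cells bearing the channel are dye-loaded in darkness for an hour, rested 10 min at room temperature, and then monitored kinetically at 480/540 nm for two minutes post-stimulus.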

[5] = molecular target: Cytochrome P450 3A4 (Homo sapiens) (UniProt P08684); test: Cytochrome P450 Family 3 Subfamily A Member 4 (CYP3A4) small molecule antagonists: luciferase reporter qHTS assay (AID 1671201); note: series mostly up to about 120 µM; nearly all actives have a fitted effect of over 50% in size
Summary of the method: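 CYP3A4 activity was followed with a P450-Glo proluciferin substrate. Test compounds in DMSO were preincubated 10 min; NADPH regeneration then ran 1 h, and light output was read 20 min after detection reagent.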

[6] = molecular target: Cytochrome P450 2D6 (Homo sapiens) (UniProt P10635); test: Cytochrome P450 Family 2 Subfamily D Member 6 (CYP2D6) small molecule antagonists: luciferase reporter qHTS assay (AID 1671196)
Summary of the method: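 Luminogenic proluciferin substrate, CYP2D6 enzyme; 10 min RT preincubation with compound, NADPH regeneration system added, 1 h RT. Stop/detection reagent, 20 min RT, luminescence read (RLU). Signal proportional to CYP activity.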

Cytochrome P450 2C9 (Homo sapiens), sequence (P11712 whole entry, looked up): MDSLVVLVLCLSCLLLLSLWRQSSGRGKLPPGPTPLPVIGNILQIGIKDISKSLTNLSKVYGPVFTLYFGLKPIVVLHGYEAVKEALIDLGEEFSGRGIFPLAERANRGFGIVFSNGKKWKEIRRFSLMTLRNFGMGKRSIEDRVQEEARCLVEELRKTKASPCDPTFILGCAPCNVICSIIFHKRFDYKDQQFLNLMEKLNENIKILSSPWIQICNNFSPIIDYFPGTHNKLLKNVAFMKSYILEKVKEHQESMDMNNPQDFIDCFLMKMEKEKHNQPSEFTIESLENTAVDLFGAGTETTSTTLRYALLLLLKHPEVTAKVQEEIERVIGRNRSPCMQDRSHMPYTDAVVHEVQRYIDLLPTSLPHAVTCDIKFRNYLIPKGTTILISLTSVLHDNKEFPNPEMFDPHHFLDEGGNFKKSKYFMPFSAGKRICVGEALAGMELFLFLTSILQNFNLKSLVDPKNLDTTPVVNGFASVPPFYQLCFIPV
Voltage-gated inwardly rectifying potassium channel KCNH2 (Homo sapiens), sequence (Q12809 whole entry, looked up): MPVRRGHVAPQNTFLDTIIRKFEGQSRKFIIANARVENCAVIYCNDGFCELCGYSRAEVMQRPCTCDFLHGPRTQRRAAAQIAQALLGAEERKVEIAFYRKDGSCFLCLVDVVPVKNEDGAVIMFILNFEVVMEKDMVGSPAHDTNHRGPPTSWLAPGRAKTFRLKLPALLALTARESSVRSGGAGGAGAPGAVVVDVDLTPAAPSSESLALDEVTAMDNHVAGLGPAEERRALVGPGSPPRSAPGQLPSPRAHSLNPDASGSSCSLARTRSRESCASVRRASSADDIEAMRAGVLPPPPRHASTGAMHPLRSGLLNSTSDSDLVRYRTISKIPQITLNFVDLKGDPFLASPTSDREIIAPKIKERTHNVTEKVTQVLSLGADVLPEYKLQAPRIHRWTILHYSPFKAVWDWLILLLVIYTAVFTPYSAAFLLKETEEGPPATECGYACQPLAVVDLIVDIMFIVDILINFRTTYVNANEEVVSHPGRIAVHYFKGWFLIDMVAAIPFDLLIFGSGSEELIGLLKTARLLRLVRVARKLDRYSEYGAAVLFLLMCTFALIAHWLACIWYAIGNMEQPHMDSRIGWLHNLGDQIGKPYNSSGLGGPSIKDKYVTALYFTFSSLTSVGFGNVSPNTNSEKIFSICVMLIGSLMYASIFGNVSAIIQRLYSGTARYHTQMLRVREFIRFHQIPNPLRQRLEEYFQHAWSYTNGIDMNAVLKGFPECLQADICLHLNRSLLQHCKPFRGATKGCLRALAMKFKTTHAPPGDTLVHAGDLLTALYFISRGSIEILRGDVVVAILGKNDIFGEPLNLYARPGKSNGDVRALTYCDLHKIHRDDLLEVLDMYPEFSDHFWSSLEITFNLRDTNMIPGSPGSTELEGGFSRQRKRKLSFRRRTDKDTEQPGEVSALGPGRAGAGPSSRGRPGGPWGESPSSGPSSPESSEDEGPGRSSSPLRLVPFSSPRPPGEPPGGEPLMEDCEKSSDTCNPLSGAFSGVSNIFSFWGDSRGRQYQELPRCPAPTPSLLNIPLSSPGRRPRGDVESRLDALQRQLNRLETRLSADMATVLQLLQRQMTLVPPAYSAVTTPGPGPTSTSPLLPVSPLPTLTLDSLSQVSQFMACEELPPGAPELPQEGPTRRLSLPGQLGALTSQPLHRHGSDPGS
Cytochrome P450 1A2 (Homo sapiens), sequence (P05177 whole entry, looked up): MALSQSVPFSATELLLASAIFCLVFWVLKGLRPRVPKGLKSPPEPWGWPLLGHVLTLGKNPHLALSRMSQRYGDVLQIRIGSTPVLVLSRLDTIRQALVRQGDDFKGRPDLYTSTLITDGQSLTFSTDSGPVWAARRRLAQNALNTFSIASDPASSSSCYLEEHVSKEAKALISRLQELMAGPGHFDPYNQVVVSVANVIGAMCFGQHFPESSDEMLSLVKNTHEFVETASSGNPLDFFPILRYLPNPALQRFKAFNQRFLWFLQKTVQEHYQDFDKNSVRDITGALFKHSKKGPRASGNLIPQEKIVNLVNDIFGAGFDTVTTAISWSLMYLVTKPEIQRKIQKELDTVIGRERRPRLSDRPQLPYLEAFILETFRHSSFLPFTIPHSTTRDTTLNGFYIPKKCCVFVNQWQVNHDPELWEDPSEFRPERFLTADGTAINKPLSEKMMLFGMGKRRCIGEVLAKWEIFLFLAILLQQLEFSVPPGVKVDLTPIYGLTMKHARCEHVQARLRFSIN
Cytochrome P450 2C19 (Homo sapiens), sequence (P33261 whole entry, looked up): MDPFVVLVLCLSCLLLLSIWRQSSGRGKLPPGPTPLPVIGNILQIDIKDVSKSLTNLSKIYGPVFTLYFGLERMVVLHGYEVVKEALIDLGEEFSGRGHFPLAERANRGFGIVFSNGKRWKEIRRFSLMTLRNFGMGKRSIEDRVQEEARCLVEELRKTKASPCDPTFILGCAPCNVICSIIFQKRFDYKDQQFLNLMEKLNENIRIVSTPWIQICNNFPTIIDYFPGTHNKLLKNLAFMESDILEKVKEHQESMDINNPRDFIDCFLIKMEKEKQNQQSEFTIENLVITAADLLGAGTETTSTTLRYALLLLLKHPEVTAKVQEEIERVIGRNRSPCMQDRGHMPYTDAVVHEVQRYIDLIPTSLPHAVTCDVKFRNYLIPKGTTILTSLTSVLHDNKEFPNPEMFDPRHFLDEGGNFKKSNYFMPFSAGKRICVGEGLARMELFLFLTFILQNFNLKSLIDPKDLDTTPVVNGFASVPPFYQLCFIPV
Cytochrome P450 3A4 (Homo sapiens), sequence (P08684 whole entry, looked up): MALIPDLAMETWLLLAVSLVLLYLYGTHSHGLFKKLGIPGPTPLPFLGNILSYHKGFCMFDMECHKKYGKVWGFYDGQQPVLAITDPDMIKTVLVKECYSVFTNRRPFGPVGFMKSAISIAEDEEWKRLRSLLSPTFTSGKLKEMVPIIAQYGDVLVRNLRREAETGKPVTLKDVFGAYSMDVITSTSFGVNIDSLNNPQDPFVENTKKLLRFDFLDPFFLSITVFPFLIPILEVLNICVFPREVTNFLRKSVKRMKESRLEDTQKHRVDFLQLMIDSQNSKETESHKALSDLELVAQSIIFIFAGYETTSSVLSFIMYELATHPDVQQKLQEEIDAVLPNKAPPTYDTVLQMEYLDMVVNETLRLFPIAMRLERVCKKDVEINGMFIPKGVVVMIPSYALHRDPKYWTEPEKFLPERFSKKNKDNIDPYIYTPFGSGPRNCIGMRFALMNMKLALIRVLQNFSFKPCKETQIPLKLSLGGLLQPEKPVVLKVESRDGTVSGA
Cytochrome P450 2D6 (Homo sapiens), sequence (P10635 whole entry, looked up): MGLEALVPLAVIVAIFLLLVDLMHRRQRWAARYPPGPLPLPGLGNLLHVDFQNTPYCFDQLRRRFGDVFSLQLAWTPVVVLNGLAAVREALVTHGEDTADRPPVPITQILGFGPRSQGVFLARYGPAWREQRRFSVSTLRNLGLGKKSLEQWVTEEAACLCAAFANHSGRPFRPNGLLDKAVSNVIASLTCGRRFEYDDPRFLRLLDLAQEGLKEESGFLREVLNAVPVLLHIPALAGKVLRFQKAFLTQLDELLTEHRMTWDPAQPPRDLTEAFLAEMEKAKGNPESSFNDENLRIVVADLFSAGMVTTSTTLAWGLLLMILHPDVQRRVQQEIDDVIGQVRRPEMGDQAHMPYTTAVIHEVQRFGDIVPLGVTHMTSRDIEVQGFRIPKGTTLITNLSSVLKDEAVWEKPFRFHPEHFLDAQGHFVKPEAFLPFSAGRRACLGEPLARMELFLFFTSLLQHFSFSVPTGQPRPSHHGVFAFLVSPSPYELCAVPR

## COC(=O)/C=C\C(=O)O
[1]
  Potency: inactive
[2]
  Potency: inactive
[3]
  Potency: inactive
[4]
  Potency: inactive
[5]
  Potency: inactive

## CCOc1ccccc1OCC1CNCCO1 (stereo not drawn)
[1]
  Potency: inactive
[2]
  Potency: inactive
[3]
  Potency: 0.575 µM (active)
[4]
  Potency: inactive

## O=C(O)CCCCCC(=O)O
[1]
  Potency: inactive
[2]
  Potency: inactive
[3]
  Potency: inactive
[4]
  Potency: inactive
[5]
  Potency: inactive

## CC(=O)CC(=O)Nc1ccc(C)cc1C
[6]
  Potency: inactive
[2]
  Potency: 31.7 µM (active)
[3]
  Potency: 15.9 µM (active)
[4]
  Potency: inactive

## CCCCCCCCCCCCCCCCCCOCCO
[1]
  activity change, negative = inhibition: 7.26% [at 23.6 µM]
[2]
  activity change, negative = inhibition: -10.3% [at 23.6 µM]
[3]
  Potency: 7.12 µM (active)
[4]
  activity change, negative = inhibition: 3.84% [at 15.8 µM]
[5]
  activity change, negative = inhibition: 11.9% [at 23.6 µM]
